According to PubChem BioAssay (EPA / NIEHS):
Several values for one entry are separate records, joined by “and”; a condition that tells them apart may be missing. Equal values may be shown once. Results filed as inconclusive are left out. Some compounds were tested as several samples or in several runs, with calls that do not always agree. Activity calls are given as the source filed them. How the source made its calls, unless noted: active means hit-call score of the fitted dose curve at least 0.9, where 1 is the maximum; inconclusive means response in the unintended direction; inactive means score below 0.9.

What was measured:
[1] = CCTE_Shafer_MEA_acute_cross_correlation_HWHM: CCTE's Neural Acute Assay for Cross Correlation at Half Width at Half Maximum, Shafer Lab (AID 2284026; active means hit-call score of the fitted dose curve at least 0.9, where 1 is the maximum; inactive means score below 0.9;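 further: percent change per well from pre-dose baseline in spike cross-correlogram half width; hits are a decrease in cross-correlogram half width relative to DMSO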;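 on outcome: spontaneous network firing of rat primary cortical neurons on multiwell microelectrode arrays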)
Summary of the method: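 Rat primary cortical neurons on 48-well MEA plates; 40-min baseline and 40-min post-exposure recordings at 37 C on DIV 13 or 15, compounds 0.03-40 uM. Spikes detected at 8x rms noise; percent change in cross-correlogram HWHM per well vs baseline.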

[2] = CCTE_Shafer_MEA_acute_synchrony_index: CCTE's Neural Acute Assay for Synchrony, Shafer Lab (AID 2284027; active means hit-call score of the fitted dose curve at least 0.9, where 1 is the maximum; inactive means score below 0.9;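 further: network synchrony index of spontaneous spiking in primary rat cortical neurons on MEAs; fitted for loss of signal so actives lower synchrony relative to DMSO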)
Summary of the method: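 Plates equilibrated 20 min at 37 C, baseline recorded 40 min, compound (0.03-40 uM) added, then 40 min more recorded. Cells: primary rat cortical neurons, DIV 13 or 15. Per-well synchrony index change analysed in negative direction against DMSO.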

[3] = molecular target: Estrogen receptor (Homo sapiens) (UniProt P03372); assay: CCTE_Deisenroth_AIME_384WELL_LUC_Active: CCTE's 384-well Estrogen Receptor Transactivation Assay with AIME metabolic competence (ERTA luciferase; metabolism positive), Deisenroth Lab (AID 2284030)
Summary of the method: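 Chemicals (10-point, 0.002-200 uM) were first incubated 2 hours with alginate-immobilized induced male Sprague Dawley rat liver S9. The conditioned medium was then applied to VM7Luc4E2 cells for 24 hours, with ER luciferase induction read by luminescence relative to 17beta-estradiol.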

[4] = molecular target: Estrogen receptor (Homo sapiens) (UniProt P03372); assay: CCTE_Deisenroth_AIME_384WELL_LUC_Inactive: CCTE's 384-well Estrogen Receptor Transactivation Assay without AIME metabolic competence (ERTA luciferase; metabolism negative), Deisenroth Lab (AID 2284038);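 further: hits raise estrogen receptor luciferase signal so potencies reflect agonists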
Summary of the method: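 VM7Luc4E2 ER transactivation, luciferase bioluminescence after 24 h, using medium pre-incubated 2 h with S9-free alginate microspheres. Concentrations 0.002–200 uM; gain of signal fitted relative to 17beta-estradiol.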

[5] = CCTE_Shafer_MEA_dev_firing_rate_mean: CCTE's Neural Network Formation Assay for Mean Firing Rate, Shafer Lab (AID 2284031; active means hit-call score of the fitted dose curve at least 0.9, where 1 is the maximum; inactive means score below 0.9;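 on AC50: curve fitted for loss of firing so AC50 reflects decreased mean firing rate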)
Summary of the method: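 Steps: seed rat cortical cells (1.5 x 10^5/well) with laminin on PEI-coated MEA; dose day 0; record DIV 5/7/9/12, full media and compound exchange after DIV 5 and 9 recordings; compute well-mean firing rate AUC.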

[6] = CCTE_Shafer_MEA_dev_per_burst_spike_percent: CCTE's Neural Network Formation Assay for Percent of Spikes in a Burst, Shafer Lab (AID 2284032; active means hit-call score of the fitted dose curve at least 0.9, where 1 is the maximum; inactive means score below 0.9;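 on AC50: fitted as a decrease in burst spike percentage below DMSO baseline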)
Summary of the method: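 Value is trapezoidal AUC over recordings on days 5, 7, 9 and 12 of the well-mean fraction of spikes falling in single-electrode bursts; rat cortical cultures exposed continuously from plating, treatment renewed DIV 5 and 9, fitted downward against DMSO.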

[7] = CCTE_Shafer_MEA_dev_active_electrodes_number: CCTE's Neural Network Formation Assay for Number of Active Electrodes, Shafer Lab (AID 2284040);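 on AC50: potency for loss of active electrodes versus DMSO so lower counts are hits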
Summary of the method: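 Counts electrodes per well firing at least 5 spikes/min, recorded on days 5, 7, 9 and 12 in rat cortical cultures dosed continuously from plating (treatment refreshed DIV 5, 9). Value is the area under the curve over recordings, fitted downward relative to DMSO.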

[8] = CCTE_Deisenroth_AIME_384WELL_CTox_Active: Cytotoxicity Assessment (CTOX) in CCTE's 384-well Estrogen Receptor Transactivation Assay with AIME metabolic competence (metabolism positive), Deisenroth Lab (AID 2284037);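 further: chemicals first conditioned 2 h by alginate-bound induced rat liver S9 before cells; activity means signal loss indicating cell death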
Summary of the method: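 Cytotoxicity in VM7Luc4E2 breast cells, 24 hour, measured as protease-substrate fluorescence loss, after 2-hour metabolic conditioning with induced rat hepatic S9 in alginate microspheres. Concentrations 0.002 - 200 uM, 10 points, bidirectional fitting.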

[9] = CCTE_Deisenroth_AIME_384WELL_CTox_Inactive: Cytotoxicity Assessment (CTOX) in CCTE's 384-well Estrogen Receptor Transactivation Assay without AIME metabolic competence (metabolism negative), Deisenroth Lab (AID 2284039);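 further: cell viability via live-cell protease substrate cleaved to fluorescent probe; cells exposed 24 h to medium preincubated 2 h with alginate-water beads without S9; loss of fluorescence signal means loss of viability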
Summary of the method: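 VM7Luc4E2 human breast cells received conditioned medium from a 2 h incubation of chemical with alginate-water microspheres (no S9), then were exposed 24 h. Viability was read as protease-substrate cleavage to a fluorescent probe; loss of signal was fitted bidirectionally over 0.002–200 uM.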

Estrogen receptor (Homo sapiens), sequence (P03372 whole entry, looked up): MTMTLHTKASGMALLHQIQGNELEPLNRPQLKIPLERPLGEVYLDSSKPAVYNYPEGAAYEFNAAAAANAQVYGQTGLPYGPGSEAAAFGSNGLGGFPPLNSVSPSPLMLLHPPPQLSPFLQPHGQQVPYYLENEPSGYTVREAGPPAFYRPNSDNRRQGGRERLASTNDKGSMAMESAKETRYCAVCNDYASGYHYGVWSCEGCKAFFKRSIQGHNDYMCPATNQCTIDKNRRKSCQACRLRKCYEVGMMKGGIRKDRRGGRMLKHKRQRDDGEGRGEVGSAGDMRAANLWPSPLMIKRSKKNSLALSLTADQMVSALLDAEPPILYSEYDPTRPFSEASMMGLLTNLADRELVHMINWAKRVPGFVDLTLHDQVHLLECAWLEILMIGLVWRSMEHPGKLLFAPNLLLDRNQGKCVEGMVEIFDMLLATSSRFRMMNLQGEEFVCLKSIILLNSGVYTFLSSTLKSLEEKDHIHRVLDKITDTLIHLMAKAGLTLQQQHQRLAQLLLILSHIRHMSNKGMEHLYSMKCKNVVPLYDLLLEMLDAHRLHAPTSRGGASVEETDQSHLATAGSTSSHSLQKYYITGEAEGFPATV

For O=C(Oc1ccc(Br)cc1)N1CCN2CCC1CC2, the outcome [1] was “inactive”, the outcome [2] was “inactive” and the outcome [3] was “inactive”. The outcome [4] was “inactive”.
With CCN(CC)N=O the outcome [1] was “inactive” and the outcome [2] was “inactive”.
With C1=Cc2cccc3cccc1c23 the outcome [5] was “inactive”, the outcome [6] was “inactive” and the outcome [7] was “inactive”.
For O=C1CCCO1, the outcome [8] was “inactive”.
With Cc1ccc(N)c(N)c1 the outcome [1] was “inactive”, the AC50 [2] was 20 µM (active) and the outcome [8] was “inactive”. The outcome [9] was “inactive”.
In the case of CCCCCCCCOC(=O)c1ccc(C(=O)OCCCCCCCC)c(C(=O)OCCCCCCCC)c1, the outcome [8] is reported as “inactive” and the outcome [9] is reported as “inactive”.
For O=C(Nc1ccccc1)c1ccccc1I, the AC50 [3] was 38.4 µM (active), the AC50 [4] was 23.7 µM (active) and the outcome [9] was “inactive”.
In the case of CCOc1cccc(C2(N3CCN(c4ccccc4)CC3)CCC(C)CC2)c1 (stereo not drawn), the outcome [3] is reported as “inactive”, the outcome [8] is reported as “inactive” and the outcome [4] is reported as “inactive”. For the same compound, the outcome [9] was “inactive”.
For Nc1ccc(Cl)cc1N, the outcome [9] was “inactive”.
In the case of Oc1ccc2ccc3cccc4ccc1c2c34, the AC50 [8] is reported as 88.4 µM (active) and the outcome [9] is reported as “inactive”.
In the case of COP(=S)(OC)SCN1C(=O)c2ccccc2C1=O, the AC50 [5] is reported as 83.2 µM (active), the outcome [5] is reported as “inactive” and the AC50 [6] is reported as 32.8 µM (active) and 51.5 µM (active). For the same compound, the AC50 [7] was 61.1 µM (active) and 51.5 µM (active).
In the case of Nc1ccc(Oc2ccc(N)cc2)cc1, the outcome [8] is reported as “inactive”.
In the case of CCNS(=O)(=O)C(F)(F)C(F)(F)C(F)(F)C(F)(F)C(F)(F)C(F)(F)C(F)(F)C(F)(F)F, the outcome [5] is reported as “inactive”, the AC50 [6] is reported as 15 µM (active) and 3.54 µM (active) and the outcome [8] is reported as “inactive”. For the same compound, the AC50 [7] was 7.41 µM (active) and 2.98 µM (active).
For Cc1cccc(N)c1N, the outcome [9] was “inactive”.
For O=[N+]([O-])c1ccc(Oc2ccc(Cl)cc2Cl)cc1, the AC50 [1] was 10.9 µM (active), the AC50 [2] was 10.9 µM (active) and the outcome [8] was “inactive”. For the same compound, the outcome [9] was “inactive”.
For CCOC(=O)[C@]1(c2ccccc2)Oc2ccccc2[C@@H]1N, the outcome [8] was “inactive” and the outcome [9] was “inactive”.
For Cc1cc(N=Nc2ccccc2C)ccc1N, the AC50 [1] was 30.1 µM (active), the AC50 [2] was 28.7 µM (active) and the AC50 [8] was 107 µM (active). For the same compound, the AC50 [9] was 103 µM (active).
In the case of CN(C)C(=O)Nc1ccc(Cl)cc1, the outcome [8] is reported as “inactive” and the outcome [9] is reported as “inactive”.
For [O-][Cl+]O, the outcome [3] was “inactive”, the outcome [5] was “inactive” and the outcome [6] was “inactive”. For the same compound, the outcome [8] was “inactive”, the outcome [4] was “inactive” and the outcome [9] was “inactive”. The outcome [7] was “inactive”.
In the case of OCCCBr, the outcome [3] is reported as “inactive”, the outcome [8] is reported as “inactive” and the outcome [4] is reported as “inactive”. For the same compound, the outcome [9] was “inactive”.
With ClCCOCCCl the outcome [1] was “inactive”, the outcome [2] was “inactive” and the outcome [8] was “inactive”. The outcome [9] was “inactive”.
For Cc1ccc([N+](=O)[O-])cc1, the outcome [3] was “inactive”, the outcome [8] was “inactive” and the outcome [4] was “inactive”. For the same compound, the outcome [9] was “inactive”.
With OCCOCCO the outcome [3] was “inactive”, the outcome [5] was “inactive” and the outcome [6] was “inactive”. The outcome [8] was “inactive”, the outcome [4] was “inactive” and the outcome [9] was “inactive”. For the same compound, the outcome [7] was “inactive”.
In the case of CNC(=O)Oc1cccc2c1OC(C)(C)C2, the AC50 [3] is reported as 100 µM (active), the outcome [5] is reported as “inactive” and the AC50 [6] is reported as 15.5 µM (active). For the same compound, the outcome [6] was “inactive”, the AC50 [4] was 53.8 µM (active) and the outcome [9] was “inactive”. For the same compound, the AC50 [7] was 17 µM (active) and 49.6 µM (active).
In the case of Nc1cc(Cl)cc(C(=O)O)c1Cl, the outcome [5] is reported as “inactive”, the outcome [6] is reported as “inactive” and the outcome [7] is reported as “inactive”.
For c1ccc(N=Nc2ccccc2)cc1, the outcome [1] was “inactive”, the outcome [2] was “inactive” and the outcome [8] was “inactive”. The outcome [9] was “inactive”.
With CN(C)[C@@H]1C(=O)C(C(N)=O)=C(O)[C@@]2(O)C(=O)C3=C(O)c4c(O)cccc4[C@@](C)(O)[C@H]3C[C@@H]12 the outcome [5] was “inactive”, the outcome [6] was “inactive” and the outcome [8] was “inactive”. The AC50 [9] was 103 µM (active) and the outcome [7] was “inactive”.
